Test results taken from PubChem BioAssay AID1159580 (chemical genetic matrix, 2015).
Where “and” joins values, the source holds several entries; their conditions need not be identical. Equal values may be shown once. In all, about 5,500 compounds went through this assay and about 2,000 (36%) were called active. Inconclusive results (about 18%) are left out. Rule as the data show it: active = normalized growth mostly below about 0.91 (no sharp cut-off); inconclusive = no clear call, values can overlap the other calls; inactive = mostly above about 0.92. This is one part of the list.

Experiment: chemical genetic growth profiling, strain panel (AID 1159580);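 also: tested at 20 µM; growth read once vehicle control cultures reached saturation at 30 °C; 1 = growth at the plate median or of vehicle wells; lower values mean less growth of the strain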
Conditions: S. cerevisiae deletion strains, growth OD

Measured: normalized growth

CNC(Cc1c[nH]c2ccccc12)C(=O)O (stereo not drawn)
inactive: locus YAL013W, strain DEP1, active compounds read low 0.988 | locus YAL021C, strain ccr4, active compounds read low 0.972 | locus YAL026C, strain drs2, active compounds read low 0.982 | locus YAL030W, strain snc1, active compounds read low 0.974 | locus YBL061C, strain skt5, active compounds read low 0.986 | locus YBR009C, strain hhf1, active compounds read low 0.976 | locus YBR021W, strain FUR4, active compounds read low 1 | locus YBR023C, strain chs3, active compounds read low 0.994 | locus YBR171W, strain sec66, active compounds read low 0.986 | locus YBR229C, strain ROT2, active compounds read low 0.959 | locus YBR231C, strain swc5, active compounds read low 1 | locus YBR279W, strain paf1, active compounds read low 0.997 | locus YCL011C, strain gbp2, active compounds read low 0.985 | locus YCL016C, strain dcc1, active compounds read low 0.976 | locus YCL029C, strain bik1, active compounds read low 0.996 | locus YCL061C, strain MRC1, active compounds read low 0.983 | locus YCL069W, strain vba3, active compounds read low 0.977 | locus YCR088W, strain abp1, active compounds read low 0.991 | locus YDL005C, strain med2, active compounds read low 0.975 | locus YDL035C, strain GPR1, active compounds read low 0.931 | locus YDL040C, strain nat1, active compounds read low 0.976 | locus YDL074C, strain BRE1, active compounds read low 0.981 | locus YDL101C, strain DUN1, active compounds read low 0.982 | locus YDL134C, strain PPH21, active compounds read low 0.972 | locus YDL185W, strain tfp1, active compounds read low 0.97 | locus YDL192W, strain arf1, active compounds read low 0.986 | locus YDR001C, strain nth1, active compounds read low 0.976 | locus YDR069C, strain doa4, active compounds read low 0.991 | locus YDR101C, strain arx1, active compounds read low 1.04 | locus YDR137W, strain rgp1, active compounds read low 1.01 | locus YDR159W, strain sac3, active compounds read low 0.986 | locus YDR162C, strain NBP2, active compounds read low 0.994 | locus YDR195W, strain ref2 0.944 | locus YDR297W, strain sur2, active compounds read low 0.99 | locus YDR318W, strain mcm21, active compounds read low 0.973 | locus YDR334W, strain swr1, active compounds read low 0.983 | locus YDR335W, strain msn5, active compounds read low 0.987 | locus YDR388W, active compounds read low 0.989 | locus YDR392W, strain spt3, active compounds read low 0.963 | locus YDR502C, strain sam2, active compounds read low 0.992 | locus YEL003W, strain gim4, active compounds read low 1 | locus YEL037C, strain rad23, active compounds read low 0.978 | locus YEL061C, strain CIN8 (second series), active compounds read low 0.976 | locus YEL061C, strain CIN8, active compounds read low 0.987 | locus YER015W, strain faa2, active compounds read low 0.986 | locus YER016W, strain bim1, active compounds read low 0.988 | locus YER110C, active compounds read low 0.99 | locus YER111C, strain swi4, active compounds read low 0.988 | locus YER155C, strain BEM2 (second series), active compounds read low 0.996 | locus YER155C, strain BEM2, active compounds read low 1 | locus YER167W, strain BCK2, active compounds read low 1.01 | locus YFR010W, strain ubp6, active compounds read low 0.988 | locus YGL078C, strain dbp3, active compounds read low 0.996 | locus YGL086W, strain mad1, active compounds read low 1.02 | locus YGL167C, strain pmr1, active compounds read low 0.971 | locus YGL173C, strain kem1, active compounds read low 0.996 | locus YGL227W, strain vid30, active compounds read low 0.988 | locus YGL240W, strain doc1, active compounds read low 1 | locus YGL248W, strain PDE1, active compounds read low 0.972 | locus YGL253W, strain hxk2, active compounds read low 0.995 | locus YGR135W, strain pre9, active compounds read low 0.973 | locus YGR252W, strain gcn5, active compounds read low 0.929 | locus YHR013C, strain ard1, active compounds read low 0.978 | locus YHR027C, strain rpn1, active compounds read low 0.982 | locus YHR030C, strain SLT2, active compounds read low 1 and 0.971 | locus YHR079C, strain IRE1 (second series), active compounds read low 0.991 | locus YHR079C, strain IRE1, active compounds read low 0.97 | locus YHR094C, strain hxt1, active compounds read low 0.979 | locus YHR129C, strain ARP1, active compounds read low 0.996 | locus YHR142W, strain chs7, active compounds read low 0.986 | locus YHR200W, strain rpn10, active compounds read low 0.986 | locus YIL066C, strain RNR3, active compounds read low 0.973 | locus YIL073C, strain SPO22, active compounds read low 0.977 | locus YIL125W, strain kgd1, active compounds read low 0.994 | locus YIR030C, strain dcg1, active compounds read low 0.997 | locus YJL092W, strain hpr5, active compounds read low 0.977 | locus YJL095W, strain BCK1 (second series), active compounds read low 0.981 | locus YJL095W, strain BCK1, active compounds read low 0.973 and 1.05 | locus YJL115W, strain asf1, active compounds read low 0.971 | locus YJL129C, strain trk1, active compounds read low 0.971 | locus YJL134W, strain LCB3, active compounds read low 0.985 | locus YJL154C, strain vps35, active compounds read low 0.986 | locus YJL164C, strain tpk1, active compounds read low 0.968 | locus YJL166W, strain qcr8, active compounds read low 0.99 | locus YJL168C, strain set2, active compounds read low 0.992 | locus YJL187C, strain SWE1 (second series), active compounds read low 0.971 | locus YJL187C, strain SWE1, active compounds read low 0.99 | locus YJR043C, strain POL32, active compounds read low 0.974
